Test results from PubChem BioAssay.
Potency and affinity values are given separately. Unmarked numbers belong to inactive results. Where a call stands in place of a potency, no number is given. The source made the active and inactive calls.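 Rule for the calls: active = a fitted half-maximal concentration no higher than twice the top valid tested dose, with signal falling as cells die; inconclusive = flat curve between -70% and -30%, or poor fit; inactive = the rest, including signal rising instead of falling.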

Assay: viability loss in HeLa cells – cell-based, ATP luminescence, cherry-pick samples, cytotoxicity control, dose response (AID 687004)
Conditions: ATP luminescence (CellTiter-Glo), 48 h; series mostly up to 26 µM

SMILES	outcome	activity change, negative = cytotoxicity
O=C(COc1ccc2c(c1)CCC2)NCc1ccc(Cl)cc1	inactive	
CCCN1C(=O)C(O)(C2CC(=O)CC(C)(C)O2)c2ccccc21 (stereo not given)	inactive	
C#CCN(C(=O)c1ccc(OC2CCN(C(=O)CCOC)CC2)cc1)C1CCCCC1	inactive	
CNC[C@@H]1Oc2c(NS(=O)(=O)c3ccc(Cl)cc3)cccc2C(=O)N([C@H](C)CO)C[C@H]1C	inactive	
C[C@H]1CN([C@@H](C)CO)C(=O)c2cc(-c3ccccc3)cnc2O[C@@H]1CN(C)C(=O)c1ccccn1	inactive	
O=C(CN(c1ccc(F)cc1)S(=O)(=O)c1ccccc1)NC1CC2CCC1C2 (stereo not given)	inactive	
CN1c2ccc(-c3ccc(F)cc3)cc2[C@@H]2[C@@H](CCN2C(=O)C2CCOCC2)[C@@H]1CO	inactive	
COc1ccccc1-c1ccc([C@H]2[C@H](C#N)N(C(=O)C3CC3)[C@H]2CO)cc1	inactive	
Cc1cccc(OCC(=O)NCc2ccccc2)c1	inactive	
Cc1cc(C)cc(OCC(=O)NC(C)c2ccccc2)c1 (stereo not given)	inactive	
CCCC(=O)Nc1ccc2c(c1)OC[C@@H](C)N(Cc1ccccn1)C[C@@H](C)[C@H](OC)CN(C)C2=O	inactive	
C/C=C/c1ccc([C@@H]2[C@@H](C#N)N(S(=O)(=O)c3cccc(F)c3)[C@@H]2CO)cc1	inactive	
Cc1noc(C)c1NC(=O)N(C)C[C@H]1Oc2ccc(NC(=O)C3CC3)cc2CC(=O)N([C@@H](C)CO)C[C@H]1C	inactive	
CO[C@@H]1CN(C)C(=O)c2ccc(NS(=O)(=O)c3ccc(Oc4ccccc4)cc3)cc2OC[C@H](C)NC[C@H]1C	inactive	
c1ccc(-n2ncc3c(NCc4ccc5c(c4)OCO5)ncnc32)cc1	inactive	
CCC(C)N(C(=O)CSc1ncnc2c1cnn2-c1ccccc1)C1CCS(=O)(=O)C1 (stereo not given)	inactive	
O=C(NC(=S)Nc1ccccc1[N+](=O)[O-])c1ccccc1	inactive	
COc1ccc(NC(=S)NCc2ccccc2Cl)c(OC)c1	inactive	
C[C@H]1CN([C@@H](C)CO)C(=O)c2cc(C#CC3(O)CCCC3)cnc2O[C@@H]1CN(C)Cc1cccnc1	inactive	
CO[C@H]1CC[C@@H]2CCOc3c(C#N)cccc3C(=O)N(C)C[C@@H](OC)[C@@H](C)C(=O)N(C)C[C@@H]1O2	inactive	

SMILES	outcome	activity change, negative = cytotoxicity
CCNC(=O)C[C@H]1CC[C@@H](NC(=O)NC2CCCCC2)[C@H](CO)O1	inactive	
O=C(NC(=S)NCC1COc2ccccc2O1)c1ccccc1 (stereo not given)	inactive	
COc1ccc(NC(=O)N(C)C[C@H]2OCCCC[C@@H](C)Oc3ccc(NC(=O)c4ccccc4)cc3C(=O)N([C@H](C)CO)C[C@H]2C)cc1	inactive	
Cc1cc(C(=O)Nc2cccc3c2O[C@@H](CN(C)S(=O)(=O)c2ccccc2)[C@@H](C)CN([C@@H](C)CO)C3=O)n(C)n1	inactive	
CC(NC(=O)COc1ccccc1C(C)(C)C)c1ccccc1 (stereo not given)	inactive	
O=C1CCC(C(=O)Nc2cccc3ccccc23)N1 (stereo not given)	inactive	
C[C@@H]1CN([C@@H](C)CO)C(=O)c2cc(NC(=O)C3CC3)ccc2O[C@H]1CN(C)Cc1ccc2c(c1)OCO2	inactive	
C[C@H]1CN([C@@H](C)CO)C(=O)CCCn2cc(nn2)CO[C@@H]1CN(C)Cc1ccc(C(F)(F)F)cc1	inactive	
C[C@H](CO)N1C[C@H](C)[C@@H](CN(C)Cc2ccc(Oc3ccccc3)cc2)Oc2ccc(NC(=O)Nc3ccc4c(c3)OCO4)cc2C1=O	inactive	
CNC[C@H]1OCCCC[C@H](C)Oc2ccc(NC(=O)Cc3ccccc3)cc2C(=O)N([C@H](C)CO)C[C@@H]1C	inactive	
C/C=C/c1ccc([C@@H]2[C@@H](CNC(=O)C3CCC3)N(C(=O)NCCC)[C@H]2CO)cc1	inactive	
CCC(=O)N1[C@H](CO)[C@H](c2ccc(-c3ccc(F)cc3)cc2)[C@@H]1CNC(C)=O	inactive	
Cc1cccc(C)c1NC(=S)NN(Cc1ccccc1)c1ccccc1	inactive	
CCC(C)(C(=O)Nc1ccccc1C)N(C(=O)CNC(C)=O)c1ccccc1C (stereo not given)	inactive	
Cc1ccc(CSc2ncnc3c2cnn3-c2ccccc2)cc1	inactive	
CN1c2ccc(-c3ccc(F)cc3)cc2[C@H]2[C@H](CCN2S(=O)(=O)c2cccc(F)c2)[C@H]1CO		7.29% [at 6 µM]
CC(NC(=O)COc1ccccc1-c1ccccc1)c1ccccc1 (stereo not given)	inactive	
CCC(=O)N1[C@H](CO)[C@@H](c2ccc(-c3cccnc3)cc2)[C@@H]1CN(C)C(C)=O	inactive	
O=C(C[C@H]1CC[C@H]2[C@@H](COC[C@H](O)CN2Cc2cc(F)cc(F)c2)O1)Nc1nccs1	inactive	
O=C(NC[C@H]1[C@H](c2ccccc2)[C@H](CO)N1C(=O)Cc1cccnc1)C1CCC1	inactive	
